Data reported in PubChem BioAssay (NCI).
This is part of a sample that, as a whole, favours compounds with a hit. Of some 83,000 tested, about 20% had one in any assay.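 Method: cells in 96-well plates; compound added at one concentration; 48 h incubation; percent growth measured; values under 10 scored active.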 Calls of active or inactive are those of the source.

Columns and labels:
Assay in all cases: NCI-60 one-dose screen, 48 h (100 = growth as untreated, 0 = no growth, -100 = all killed)
Conditions in all cases: 10 µM unless noted
DU-145 prostate = system: DU-145 prostate
K-562 leukemia = system: K-562 leukemia
MALME-3M melanoma = system: MALME-3M melanoma
MDA-MB-231 breast = system: MDA-MB-231 breast
RXF 393 renal = system: RXF 393 renal
SF-268 CNS = system: SF-268 CNS
SF-295 CNS = system: SF-295 CNS
SF-539 CNS = system: SF-539 CNS
UACC-257 melanoma = system: UACC-257 melanoma
M14 melanoma = system: M14 melanoma
HCT-15 colon = system: HCT-15 colon
HT29 colon = system: HT29 colon
SNB-75 CNS = system: SNB-75 CNS
SNB-19 CNS = system: SNB-19 CNS
U251 CNS = system: U251 CNS
PC-3 prostate = system: PC-3 prostate
SK-MEL-5 melanoma = system: SK-MEL-5 melanoma
UACC-62 melanoma = system: UACC-62 melanoma
SK-MEL-28 melanoma = system: SK-MEL-28 melanoma

Measured: growth

Cc1nn(-c2ccc(Cl)cc2)c(=O)n1CCn1cnc2ccccc21
inactive: DU-145 prostate 114% | K-562 leukemia 97.1% | MALME-3M melanoma 109% | MDA-MB-231 breast 111% | RXF 393 renal 107% | SF-268 CNS 107% | SF-295 CNS 82.8% | SF-539 CNS 101% | UACC-257 melanoma 103% | M14 melanoma 96.7% | HCT-15 colon 104% | HT29 colon 102% | SNB-75 CNS 106% | SNB-19 CNS 113% | U251 CNS 101% | PC-3 prostate 104% | SK-MEL-5 melanoma 113% | UACC-62 melanoma 101% | SK-MEL-28 melanoma 114%

O=C(/C=C/c1ccc2ccccc2c1)Nc1ncc(Cc2ccccc2)s1
inactive: DU-145 prostate 70.4% | K-562 leukemia 70.6% | MALME-3M melanoma 51% | MDA-MB-231 breast 28.5% | RXF 393 renal 93.3% | SF-268 CNS 73.8% | SF-295 CNS 36.8% | SF-539 CNS 78.2% | UACC-257 melanoma 94.8% | M14 melanoma 59.8% | HCT-15 colon 55.7% | HT29 colon 69.5% | SNB-75 CNS 34.4% | SNB-19 CNS 69.5% | U251 CNS 25.8% | PC-3 prostate 71.2% | SK-MEL-5 melanoma 92.8% | UACC-62 melanoma 59.8% | SK-MEL-28 melanoma 85%

C=C(C)[C@@H]1CC[C@]2(C=O)CC[C@]3(C)[C@H](CC[C@@H]4[C@@]5(C)C/C(=C/c6cccnc6)C(=O)C(C)(C)[C@@H]5CC[C@]43C)[C@@H]12
inactive: DU-145 prostate 92.1% | K-562 leukemia 32.3% | MALME-3M melanoma 88.1% | MDA-MB-231 breast 93.8% | RXF 393 renal 83.2% | SF-268 CNS 85.8% | SF-295 CNS 86.9% | SF-539 CNS 96.5% | UACC-257 melanoma 84.5% | M14 melanoma 78.5% | HCT-15 colon 57.6% | HT29 colon 72% | SNB-75 CNS 101% | SNB-19 CNS 84.4% | U251 CNS 73.4% | PC-3 prostate 41.8% | SK-MEL-5 melanoma 74.4% | UACC-62 melanoma 61.5% | SK-MEL-28 melanoma 93.3%

COc1ccc2c(c1)C(Br)=C(CCO)C2c1ccccc1 (configuration not stated)
active: DU-145 prostate -10.3% | SF-295 CNS 1.56%
inactive: K-562 leukemia 122% | MALME-3M melanoma 90.6% | MDA-MB-231 breast 56.3% | RXF 393 renal 20% | SF-268 CNS 84.3% | SF-539 CNS 63.7% | UACC-257 melanoma 77.6% | M14 melanoma 89% | HCT-15 colon 87.6% | HT29 colon 41.8% | SNB-75 CNS 57% | SNB-19 CNS 57.7% | U251 CNS 55.8% | PC-3 prostate 54.5% | SK-MEL-5 melanoma 96.5% | UACC-62 melanoma 60% | SK-MEL-28 melanoma 69.5%

N#Cc1c(-c2ccco2)nc2c(c(-c3ccccc3)nn2-c2ccccc2)c1-c1ccc(O)cc1
inactive: DU-145 prostate 75.8% | K-562 leukemia 15.7% | MALME-3M melanoma 35% | MDA-MB-231 breast 82.4% | RXF 393 renal 101% | SF-268 CNS 67.6% | SF-295 CNS 66.6% | SF-539 CNS 82.5% | UACC-257 melanoma 60.6% | M14 melanoma 65.6% | HCT-15 colon 38.4% | HT29 colon 30.2% | SNB-75 CNS 71.1% | SNB-19 CNS 95.9% | U251 CNS 61.6% | PC-3 prostate 23.8% | SK-MEL-5 melanoma 87.1% | UACC-62 melanoma 89.2% | SK-MEL-28 melanoma 74.7%

CC1(C)CC[C@]2(C(=O)Nc3ccccn3)CC[C@]3(C)C(=CC[C@@H]4[C@@]5(C)C/C(=C/c6ccncc6)C(=O)C(C)(C)[C@@H]5CC[C@]43C)[C@@H]2C1
active: MALME-3M melanoma -2.79% | RXF 393 renal -21.5% | HT29 colon 9.45% | SK-MEL-5 melanoma -49.8%
inactive: DU-145 prostate 33.9% | K-562 leukemia 11% | MDA-MB-231 breast 48.8% | SF-268 CNS 72.5% | SF-295 CNS 30.8% | SF-539 CNS 16.2% | UACC-257 melanoma 48.4% | M14 melanoma 20.6% | HCT-15 colon 15.3% | SNB-75 CNS 91.6% | SNB-19 CNS 58.4% | U251 CNS 10.3% | PC-3 prostate 28% | UACC-62 melanoma 23.9% | SK-MEL-28 melanoma 37.5%

Cc1nn(-c2ccc(Br)cc2)c2nc3[nH]c(=O)[nH]c(=O)c3nc12
inactive: DU-145 prostate 114% | K-562 leukemia 101% | MALME-3M melanoma 108% | MDA-MB-231 breast 110% | RXF 393 renal 114% | SF-268 CNS 110% | SF-295 CNS 98.6% | SF-539 CNS 99.7% | UACC-257 melanoma 99% | M14 melanoma 112% | HCT-15 colon 104% | HT29 colon 101% | SNB-75 CNS 74.6% | SNB-19 CNS 104% | U251 CNS 101% | PC-3 prostate 111% | SK-MEL-5 melanoma 100% | UACC-62 melanoma 102% | SK-MEL-28 melanoma 91.2%

C=C(C)[C@@H]1CC[C@]2(C)CC[C@]3(C)[C@H](CC[C@@H]4[C@@]5(C)CCCNC(C)(C)[C@@H]5CC[C@]43C)[C@@H]12
active: K-562 leukemia 4.15% | HT29 colon 3.37%
inactive: DU-145 prostate 75.6% | MALME-3M melanoma 88.9% | MDA-MB-231 breast 96.7% | RXF 393 renal 88.4% | SF-268 CNS 104% | SF-295 CNS 106% | SF-539 CNS 98.2% | UACC-257 melanoma 107% | M14 melanoma 79.6% | HCT-15 colon 19.2% | SNB-75 CNS 85.9% | SNB-19 CNS 96.3% | U251 CNS 11.9% | PC-3 prostate 78.9% | SK-MEL-5 melanoma 98.4% | UACC-62 melanoma 105% | SK-MEL-28 melanoma 105%
